31 compounds from PubChem BioAssay (NCATS) can be followed below.

The nature of experiment [1]: Viability qHTS for spleen associated tyrosine kinase inhibitor (SYKi) naive MV4-11 cells (AID 1963823). Note: nearly all actives have a fitted effect of over 40% in size. Summed up:
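Seeding of 500 SYKi-naive MV4-11 cells per well onto pre-dispensed compounds preceded a 72 hr incubation at 37 C. Luminescent CellTiter-Glo signal, read after 10 min at room temperature, reflected viable cells.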

The nature of experiment [2]: Viability qHTS for spleen associated tyrosine kinase inhibitor (SYKi) drug resistant MV4-11 cells (AID 1963824). Note: nearly all actives have a fitted effect of over 35% in size. The method in brief: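 CellTiter-Glo luminescence, read 10 min after reagent addition, reports viability after a 72 hr compound exposure. Cells are an MV4-11 line made resistant to SYK inhibition, seeded at 500 per well onto compound-containing plates.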

SMILES strings stand for the structures. Records with an inconclusive call do not appear. Calls of active or inactive are those of the source. Calls come from the whole dose curve; as a rule, active = well fitted cell-killing curve with a large enough effect; inconclusive = small, poorly fitted or top-dose-only effect, or effect the other way; inactive = no such curve, though single readings can be large or run the other way.
Potency is the fitted concentration of half-maximal effect.

As for `C/C(=C\C=C\C(C)C1CCC2(C)C3CCC4C(C)(C)C(=O)CCC45CC35CCC12C)C(=O)O` (configuration not stated), the Potency result in experiment [1] was “inactive”. For the same compound, the Potency in experiment [2] is 6.32 µM (active).
The corresponding values for `CC(C)(C)c1ccc(C(=O)Nc2cn3cc(-n4ccnc4)ccc3n2)cc1` are 1.84 µM (active) and 5.17 µM (active).
The corresponding values for `CC(=O)C1(C)CCC2C3C=C(C)C4=CC(=O)CCC4(C)C3CCC21C` (configuration not stated) are 5.8 µM (active) and 7.31 µM (active).
The corresponding values for `CC1NC(=O)C(Cc2c[nH]c3ccccc23)NC1=O` (configuration not stated) are “inactive” and “inactive”.
On to `COc1cc(C2CC(=O)Nc3c2cc(Br)c2ccccc32)cc(OC)c1OC` (configuration not stated), for which the Potency result in experiment [1] and in experiment [2] was “inactive” each time.
Turning to `CC12CC(O)C(O)C=C1c1cc(O)cc(O)c1C(=O)O2` (configuration not stated), the Potency entry in experiment [1] and in experiment [2] was “inactive” each time.
In the case of `CC1CCC2C(C)(C)C(O)CCC2(C)C12Cc1c(O)cc3c(c1O2)CN(C(CCCN=C(N)N)C(=O)O)C3=O` (configuration not stated), the Potency in experiment [1] is 3.17 µM (active); in experiment [2], 5.63 µM (active).
In the same order, the values of `C=CCc1ccc(O[C@@H]2O[C@H](CO[C@@H]3O[C@H](CO)[C@@H](O)[C@H](O)[C@H]3O)[C@@H](O)[C@H](O)[C@H]2O)c(O)c1` are “inactive” and “inactive”.
Consider `C[C@@H]1Cc2c([nH]c3ccccc23)[C@@H](c2c(F)cc(/C=C/C(=O)O)cc2F)N1CC(C)(C)F`, for which the results for the Potency in experiment [1] and in experiment [2] were 23.5 µM (active) and 20.9 µM (active), respectively.
In the same order, the values of `C=C1CC[C@@H]2[C@](C)(CO)[C@H](O)CC[C@@]2(C)[C@@H]1CC(O)C1=CCOC1=O` (some centres not stated) are 9.04 µM (active) and 4.53 µM (active).
The corresponding values for `CCOc1ncc(S(=O)(=O)N2CCN(CC)CC2)cc1-c1nc2c(CC)n(CCOC)nc2c(=O)[nH]1` are “inactive” and “inactive”.
The corresponding values for `C=C(C(=O)OC[C@H]1O[C@@H](OC(=O)/C=C/c2ccccc2)[C@H](O)[C@@H](O)[C@@H]1O)C(O)CO` (some centres not stated) are 7.96 µM (active) and 11.2 µM (active).
`CN(C)CCNC(=O)c1cccn2c(=O)c3cc4ccccc4cc3nc12`: the Potency was 0.299 µM (active) in experiment [1] and 0.422 µM (active) in experiment [2].
The corresponding values for `CC1=CC(=O)CC(C)(C)C1CCC(C)O[C@@H]1O[C@H](CO)[C@@H](O)[C@H](O)[C@H]1O` (some centres not stated) are “inactive” and “inactive”.
For the compound `CC[C@H](CO)Nc1nc(Nc2cccc(-c3ccccn3)c2)c2ncn(C(C)C)c2n1`, the Potency in experiment [1] is 2.59 µM (active); in experiment [2] it was 5.17 µM (active).
The corresponding values for `CNS(=O)(=O)Nc1nccc(Cc2c(C)c3ccc(Oc4ncccn4)cc3oc2=O)c1F` are 0.417 µM (active) and 0.59 µM (active).
The corresponding values for `Nc1c(-c2ccccc2)nc(Cl)c2c(O)n[nH]c(=O)c12` are “inactive” and “inactive”.
In the same order, the values of `Cc1cc(-c2cc(O)ccc2Cl)cc2nnc(Nc3ccc(OCCN4CCCC4)cc3)nc12` are 1.84 µM (active) and 1.84 µM (active).
With `Cc1ccc2c(c1)C=Cc1cc(C)ccc1C2c1cn(Cc2ccc(C(=O)Nc3nn[nH]n3)o2)c(=O)[nH]c1=S`, the Potency result in experiment [1] and in experiment [2] was “inactive” each time.
With `C[C@@H](O)[C@H](NC(=O)c1ccc(C#Cc2ccc(CN3CCOCC3)cc2)cc1)C(=O)NO`, the Potency in experiment [1] and in experiment [2] was 23.1 µM (active) each time.
For the compound `CC(=O)N(O)CCCCCN1C(=O)CCC1=O`, the Potency result in experiment [1] and in experiment [2] was “inactive” each time.
Consider `CC(=O)c1ccc2c(c1)C(O)C(C(C)(C)O)O2` (configuration not stated), for which the Potency entry in experiment [1] and in experiment [2] was “inactive” each time.
As to `C=CC(=O)N1CCCN(c2cc(NCCC(=O)O)nc(-c3ccccn3)n2)CC1`, the Potency entry in experiment [1] and in experiment [2] was “inactive” throughout.
Regarding `CCOC(=O)c1cnn(-c2ccc(NC(=O)C(Cl)=C(Cl)Cl)cc2)c1C(F)(F)F`, the figures for the Potency in experiment [1] and in experiment [2] were 0.58 µM (active) and 0.366 µM (active), respectively.
In the same order, the values of `COc1cc([C@@H]2Oc3c(OC)cc(CCCO)cc3[C@@H]2CO[C@@H]2O[C@H](CO)[C@@H](O)[C@H](O)[C@H]2O)ccc1O` are “inactive” and “inactive”.
The corresponding values for `C=C1C(=O)O[C@H]2C[C@@H](C)[C@@H]3CCC(=O)[C@@]3(C)C[C@H]12` are 4.11 µM (active) and 2.59 µM (active).
In the same order, the values of `O=C(O)CCc1cccc(O[C@@H]2O[C@H](CO)[C@@H](O)[C@H](O)[C@H]2O)c1O` are “inactive” and “inactive”.
On to `COC(=O)C[C@@H]1C(C(=O)O)=CO[C@@H](O[C@@H]2O[C@H](CO)[C@@H](O)[C@H](O)[C@H]2O)/C1=C\COC(=O)/C=C/c1ccc(O)c(OC)c1`, for which the Potency entry in experiment [1] and in experiment [2] was “inactive” in each case.
Turning to `O=S(=O)(NC1CCNCC1)c1cc(S(=O)(=O)c2ccccc2)ccc1C(F)(F)F`, the Potency result in experiment [1] and in experiment [2] was “inactive” each time.
Consider `CCN(Cc1cccnc1)C(=O)CN(c1ccc(OC)nc1)S(=O)(=O)c1ccccc1C`, for which the Potency entry in experiment [1] and in experiment [2] was “inactive” throughout.
Turning to `C=CC(=O)Nc1ccc(CN2C(=O)N(c3cc(OC)cc(OC)c3)Cc3cnc(Nc4ccc(N5CCN(C)CC5)cc4)nc32)cc1`, the results for the Potency in experiment [1] and in experiment [2] were 1.16 µM (active) and 1.3 µM (active), respectively.
